Measurements: PubChem BioAssay (NCATS)
Several values for one entry are separate records, joined by “and”; a condition that tells them apart may be missing. Equal entries are not always repeated. A number with no mark means an inactive call. The call rests on the fitted dose curve.

target: Glucocorticoid receptor (Homo sapiens) (UniProt P04150); experiment: GR-EFC Redistribution (AID 451); details: CHO-K1 GR-EFC translocation, beta-gal luminescence, 2 h
Text: NIH Molecular Libraries Screening Centers Network [MLSCN]
NIH Chemical Genomics Center [NCGC]
The glucocorticoid receptor (GR) is a cytoplasmic receptor that belongs to the nuclear receptor family of ligand-dependent transcription factors. Upon glucocorticoid binding to its receptor, the glucocorticoid-GR complex translocates into the nucleus, where it binds as a dimer to specific DNA sequences (glucocorticoid response elements), enhancing or suppressing transcription of a wide variety of glucocorticoid-responsive genes. In addition to their important roles in normal physiology and metabolism, glucocorticoids are administered exogenously as treatments for a wide variety of allergic, autoimmune, and neoplastic conditions. Identification of compounds that modulate aspects of GR signalling would be useful in dissecting glucocorticoid response pathways as well as developing GR modulators with more targeted clinical effects.
Traditionally, GR modulators have been identified using receptor binding or direct transactivation assays. However, assays for glucocorticoid-dependent nuclear translocation can also be used to screen for compounds affecting GR signaling.
Immunocytochemical staining has been used to assay for GR translocation, but is not suitable for high throughout screening due to the multiple reagent addition and wash steps required. Recently, a novel cell-based GR assay in Enzyme Fragment Complementation (EFC) format was developed by DiscoveRx (Fremont, CA). The assay uses EFC of b-galactosidase (b-gal) as an indicator of GR-translocation in engineered CHO-K1 biosensor cells. The enzyme acceptor (EA) fragment of b-gal resides in the nucleus , as designed through the use of a proprietary set of sequence additions and modifications. The small peptide enzyme donor (ED) fragment of b-gal is fused directly to the C-terminus of GR, and is localized in the cytoplasm is the absence of receptor signaling. Upon binding to a GR ligand, the complex translocates to the nucleus, where intact enzyme activity is restored by complementation and b-gal activity is detected. We optimized this GR-EFC assay in homogenous 1536-well plate assay format for high throughput screening.
NCGC Assay Protocol Summary:
CHO-K1 cells stably expressing NLS-enzyme acceptor fragment (EA) of b-gal and GR-enzyme donor (ED) fragment of b-gal were maintained in F12 medium (Invitrogen, Carlsbad, CA) at 37 Celsius degrees under a humidified atmosphere containing 5% CO2 and 95% air. The medium contained 10% FBS, 2 mM L-glutamine, 50 U/ml penicillin 50 ug/ml streptomycin, and 250 ug/ml hygromycin and 500 ug/ml G418 (Invitrogen).
GR-translocation was measured beta-gal enzyme activity using the PathHunter Detection Kit containing cell membrane permeablizing reagent and beta-gal substrate (DiscoveRx, Fremont, CA). All compounds were screened as titrations from 0.6 nM to 46 uM final concentration. The assay was performed in 1536-well format as follows:
5 uL cell suspension (1,000 cells)/well
Incubation at 37 Celsius degrees for two hours
1.25 uL 1X detection buffer from the kit supplied by DiscoveRx
Incubation at room temperature for one hour
Read plate in luminescence mode in ViewLux plate reader (PerkinElmer)
Keywords: NIH Roadmap, MLSCN, MLI, MLSMR, GR-EFC, GREFC, qHTS, NCGC
Potency means the concentration at half of the fitted maximal effect.

Sequence of Glucocorticoid receptor (Homo sapiens) (P04150 whole entry, looked up): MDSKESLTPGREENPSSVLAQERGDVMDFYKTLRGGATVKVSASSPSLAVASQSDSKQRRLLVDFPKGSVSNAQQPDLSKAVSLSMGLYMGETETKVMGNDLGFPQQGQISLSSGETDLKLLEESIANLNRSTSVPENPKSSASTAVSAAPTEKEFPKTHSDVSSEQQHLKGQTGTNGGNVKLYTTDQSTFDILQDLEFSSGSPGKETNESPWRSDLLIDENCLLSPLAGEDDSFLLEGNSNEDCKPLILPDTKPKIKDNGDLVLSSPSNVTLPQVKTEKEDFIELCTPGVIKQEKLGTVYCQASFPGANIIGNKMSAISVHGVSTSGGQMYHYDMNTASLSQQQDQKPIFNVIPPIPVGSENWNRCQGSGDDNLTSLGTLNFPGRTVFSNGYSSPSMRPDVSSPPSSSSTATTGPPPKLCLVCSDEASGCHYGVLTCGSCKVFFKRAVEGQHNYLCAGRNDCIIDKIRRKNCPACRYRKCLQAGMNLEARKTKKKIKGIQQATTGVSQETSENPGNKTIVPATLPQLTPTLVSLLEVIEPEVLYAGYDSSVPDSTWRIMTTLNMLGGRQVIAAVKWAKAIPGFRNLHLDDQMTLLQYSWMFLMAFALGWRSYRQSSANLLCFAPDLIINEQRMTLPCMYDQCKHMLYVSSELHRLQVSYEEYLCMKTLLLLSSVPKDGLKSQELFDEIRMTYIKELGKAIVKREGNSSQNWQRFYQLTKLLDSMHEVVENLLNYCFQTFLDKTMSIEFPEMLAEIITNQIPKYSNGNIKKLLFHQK

Row | Structure (SMILES) | Potency
1 | CC(C)[C@H](CO)Nc1nc(Nc2ccc(C(=O)O)c(Cl)c2)c2ncn(C(C)C)c2n1 | > 46 µM
2 | COc1ccc(-c2coc3cc(O)ccc3c2=O)cc1 | > 46 µM
3 | O=C(O)CCc1nc(-c2ccccc2)c(-c2ccccc2)o1 | > 46 µM and > 20.6 µM and > 9.22 µM
4 | CC(=O)c1ccc(S(=O)(=O)NC(=O)NC2CCCCC2)cc1 | > 46 µM and > 20.6 µM
5 | Nc1ncnc2c1ncn2[C@@H]1O[C@@H](CO)[C@H](O)[C@H]1O | > 20.6 µM
6 | CC(C)OC(=O)C(C)(C)Oc1ccc(C(=O)c2ccc(Cl)cc2)cc1 | > 46 µM and > 20.6 µM
7 | CC1(C)CCC2=C(O1)c1ccccc1C(=O)C2=O | > 46 µM
8 | O=c1c(-c2ccc(O)cc2)coc2cc(O)ccc12 | > 46 µM
9 | COCCCCC(=NOCCN)c1ccc(C(F)(F)F)cc1 | > 46 µM and > 20.6 µM
10 | c1cc(-c2sc(-c3ccncc3)c(-c3ccncc3)c2-c2ccncc2)ccn1 | > 9.22 µM
11 | CCCCCCCCCCCC1=C(O)C(=O)C=C(O)C1=O | > 46 µM
12 | COc1ccc(-c2coc3cc(O)cc(O)c3c2=O)cc1 | > 46 µM
13 | Clc1ccc(Cn2c(CN3CCCC3)nc3ccccc32)cc1 | > 46 µM and > 20.6 µM
14 | CS(=O)c1ccc(-c2nc(-c3ccc(F)cc3)c(-c3ccncc3)[nH]2)cc1 (stereo unspecified) | > 46 µM
15 | O=C1NCC2(CCN(CCc3ccccc3)CC2)O1 | > 46 µM and > 20.6 µM
16 | C[C@@H](O)[C@H]1C(=O)N2C(C(=O)O)=C(S[C@@H]3CN[C@H](C(=O)N(C)C)C3)[C@H](C)[C@H]12 | > 20.6 µM

Row | Structure (SMILES) | Potency
17 | CCN1CCC[C@H]1CNC(=O)c1cc(S(N)(=O)=O)ccc1OC | > 20.6 µM and > 46 µM
18 | O=c1cc(-c2ccc(O)cc2)oc2cc(O)cc(O)c12 | > 46 µM and > 20.6 µM
19 | CC/C(=C(\c1ccccc1)c1ccc(OCCN(C)C)cc1)c1ccccc1 | > 46 µM and > 20.6 µM
20 | O=c1cc(-c2ccccc2)oc2cc(O)c(O)c(O)c12 | > 46 µM
21 | O=C1NC(=O)C(c2ccccc2)(c2ccccc2)N1 | > 46 µM
22 | O=c1cc(-c2ccccc2)oc2cc(O)cc(O)c12 | > 20.6 µM
23 | O=C1C[C@@H](c2ccc(O)cc2)Oc2cc(O)cc(O)c21 | > 20.6 µM and > 46 µM
24 | COc1ccc2c3c1OC1C[C@@H](O)C=C[C@@]31CCN(C)C2 (stereo partly specified) | > 20.6 µM
25 | CCN(CC)C(=O)c1ccc(O)c(OC)c1 | > 46 µM and > 20.6 µM
26 | COc1cccc(-c2cc(=O)c3ccccc3o2)c1N | > 46 µM
27 | CC(=O)CCCCn1c(=O)c2c(ncn2C)n(C)c1=O | > 46 µM and > 20.6 µM
28 | CCCNC(=O)NS(=O)(=O)c1ccc(Cl)cc1 | > 46 µM and > 20.6 µM
29 | NC(N)=Nc1nc(CSCC/C(N)=N/S(N)(=O)=O)cs1 | > 46 µM and > 20.6 µM
30 | O=c1c(O)c(-c2ccc(O)cc2)oc2cc(O)cc(O)c12 | > 20.6 µM and > 46 µM
31 | CCCCC1C(=O)N(c2ccccc2)N(c2ccccc2)C1=O | > 46 µM
